# How the values were obtained:
# [1] = molecular target: Serine/threonine-protein kinase MRCK alpha (Homo sapiens) (UniProt Q5VT25); conditions: at 0.1 µM
# [2] = molecular target: Serine/threonine-protein kinase MRCK alpha (Homo sapiens) (UniProt Q5VT25); conditions: at 1 µM
# [3] = molecular target: Serine/threonine-protein kinase MRCK beta (Homo sapiens) (UniProt Q9Y5S2); conditions: at 0.1 µM
# [4] = molecular target: Serine/threonine-protein kinase MRCK beta (Homo sapiens) (UniProt Q9Y5S2); conditions: at 1 µM
# [5] = molecular target: Ribosomal protein S6 kinase alpha-5 (Homo sapiens) (UniProt O75582); conditions: at 0.1 µM
# [6] = molecular target: Ribosomal protein S6 kinase alpha-5 (Homo sapiens) (UniProt O75582); conditions: at 1 µM
# [7] = molecular target: Ribosomal protein S6 kinase alpha-4 (Homo sapiens) (UniProt O75676); conditions: at 0.1 µM
# [8] = molecular target: Ribosomal protein S6 kinase alpha-4 (Homo sapiens) (UniProt O75676); conditions: at 1 µM
# [9] = molecular target: Ribosomal protein S6 kinase beta-1 (Homo sapiens) (UniProt P23443); conditions: at 0.1 µM
# [10] = molecular target: Ribosomal protein S6 kinase beta-1 (Homo sapiens) (UniProt P23443); conditions: at 1 µM
# [11] = molecular target: T1, 3-phosphoinositide-dependent protein kinase 1 (Homo sapiens) (UniProt O15530); conditions: at 0.1 µM;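 also: values are mean inhibition of PDK1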
# T1 sequence (whole entry): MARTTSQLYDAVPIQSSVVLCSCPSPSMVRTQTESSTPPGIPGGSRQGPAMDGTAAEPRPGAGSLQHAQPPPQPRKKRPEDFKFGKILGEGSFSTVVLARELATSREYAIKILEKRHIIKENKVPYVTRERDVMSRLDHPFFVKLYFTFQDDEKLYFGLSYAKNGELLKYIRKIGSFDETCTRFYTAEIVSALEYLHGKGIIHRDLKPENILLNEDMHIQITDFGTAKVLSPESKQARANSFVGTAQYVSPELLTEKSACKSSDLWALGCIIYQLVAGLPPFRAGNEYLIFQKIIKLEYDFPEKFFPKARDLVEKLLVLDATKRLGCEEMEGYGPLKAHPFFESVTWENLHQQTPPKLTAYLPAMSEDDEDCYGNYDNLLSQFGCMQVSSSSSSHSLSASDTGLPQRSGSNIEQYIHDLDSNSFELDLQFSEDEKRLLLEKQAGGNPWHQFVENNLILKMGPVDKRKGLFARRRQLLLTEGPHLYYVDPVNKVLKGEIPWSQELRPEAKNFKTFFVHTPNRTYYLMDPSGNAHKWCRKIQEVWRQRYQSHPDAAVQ
# [12] = molecular target: cAMP-dependent protein kinase catalytic subunit alpha (Homo sapiens) (UniProt P17612); conditions: at 0.1 µM
# [13] = molecular target: cAMP-dependent protein kinase catalytic subunit alpha (Homo sapiens) (UniProt P17612); conditions: at 1 µM
# [14] = molecular target: Protein kinase C alpha type (Homo sapiens) (UniProt P17252); conditions: at 0.1 µM
# [15] = molecular target: Protein kinase C alpha type (Homo sapiens) (UniProt P17252); conditions: at 1 µM
# [16] = molecular target: Protein kinase C beta type (Homo sapiens) (UniProt P05771); conditions: at 0.1 µM
# [17] = molecular target: Protein kinase C beta type (Homo sapiens) (UniProt P05771); conditions: at 1 µM
# [18] = molecular target: Protein kinase C eta type (Homo sapiens) (UniProt P24723); conditions: at 0.1 µM
# [19] = molecular target: Protein kinase C eta type (Homo sapiens) (UniProt P24723); conditions: at 1 µM
# [20] = molecular target: Protein kinase C gamma type (Homo sapiens) (UniProt P05129); conditions: at 0.1 µM;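 also: values are mean percent inhibition of PKC gamma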
# Serine/threonine-protein kinase MRCK alpha (Homo sapiens), sequence (Q5VT25 whole entry): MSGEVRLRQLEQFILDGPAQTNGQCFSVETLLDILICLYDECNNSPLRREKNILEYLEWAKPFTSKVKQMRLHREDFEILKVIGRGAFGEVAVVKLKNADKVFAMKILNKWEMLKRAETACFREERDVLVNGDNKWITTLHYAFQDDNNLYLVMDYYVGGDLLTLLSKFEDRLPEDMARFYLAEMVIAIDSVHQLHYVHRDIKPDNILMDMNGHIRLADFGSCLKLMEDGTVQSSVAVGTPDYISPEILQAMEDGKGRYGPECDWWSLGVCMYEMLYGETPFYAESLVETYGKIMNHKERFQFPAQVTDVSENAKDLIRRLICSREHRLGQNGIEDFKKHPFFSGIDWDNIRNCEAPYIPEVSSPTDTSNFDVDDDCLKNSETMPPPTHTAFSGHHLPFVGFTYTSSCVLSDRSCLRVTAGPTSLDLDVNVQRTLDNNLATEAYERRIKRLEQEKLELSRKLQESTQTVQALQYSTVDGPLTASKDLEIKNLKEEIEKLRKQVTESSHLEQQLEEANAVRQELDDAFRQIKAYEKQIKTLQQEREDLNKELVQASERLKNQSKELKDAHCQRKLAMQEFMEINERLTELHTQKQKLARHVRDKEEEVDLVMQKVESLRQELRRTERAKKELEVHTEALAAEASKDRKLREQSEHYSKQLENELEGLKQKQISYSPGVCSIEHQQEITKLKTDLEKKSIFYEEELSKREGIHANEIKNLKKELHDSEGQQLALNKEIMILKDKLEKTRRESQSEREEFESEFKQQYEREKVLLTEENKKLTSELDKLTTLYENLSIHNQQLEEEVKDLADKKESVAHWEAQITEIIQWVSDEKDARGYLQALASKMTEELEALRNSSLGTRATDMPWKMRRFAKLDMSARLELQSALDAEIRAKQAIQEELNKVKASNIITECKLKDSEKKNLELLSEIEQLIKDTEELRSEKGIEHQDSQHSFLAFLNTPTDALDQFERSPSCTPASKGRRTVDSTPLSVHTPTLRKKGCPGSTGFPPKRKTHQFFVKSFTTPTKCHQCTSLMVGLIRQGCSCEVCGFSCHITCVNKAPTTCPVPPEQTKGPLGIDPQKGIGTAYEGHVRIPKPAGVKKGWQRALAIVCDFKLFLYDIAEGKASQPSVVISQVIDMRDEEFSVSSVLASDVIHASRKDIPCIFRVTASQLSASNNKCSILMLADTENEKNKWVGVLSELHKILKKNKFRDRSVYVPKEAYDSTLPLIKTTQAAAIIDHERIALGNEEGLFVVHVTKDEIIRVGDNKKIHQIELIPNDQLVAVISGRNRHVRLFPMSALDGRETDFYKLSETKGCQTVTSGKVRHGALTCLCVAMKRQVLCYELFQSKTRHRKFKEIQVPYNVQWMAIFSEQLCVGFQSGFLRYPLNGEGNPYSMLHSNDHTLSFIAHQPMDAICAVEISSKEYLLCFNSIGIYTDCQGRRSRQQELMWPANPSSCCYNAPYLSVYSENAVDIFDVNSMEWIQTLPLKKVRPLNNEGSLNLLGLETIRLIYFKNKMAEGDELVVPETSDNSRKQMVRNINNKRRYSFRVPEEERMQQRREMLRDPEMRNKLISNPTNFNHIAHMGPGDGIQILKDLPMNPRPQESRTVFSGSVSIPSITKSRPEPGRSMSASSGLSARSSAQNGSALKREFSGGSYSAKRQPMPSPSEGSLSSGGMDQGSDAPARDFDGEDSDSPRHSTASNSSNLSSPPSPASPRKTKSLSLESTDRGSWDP
# Ribosomal protein S6 kinase alpha-4 (Homo sapiens), sequence (O75676 whole entry, looked up): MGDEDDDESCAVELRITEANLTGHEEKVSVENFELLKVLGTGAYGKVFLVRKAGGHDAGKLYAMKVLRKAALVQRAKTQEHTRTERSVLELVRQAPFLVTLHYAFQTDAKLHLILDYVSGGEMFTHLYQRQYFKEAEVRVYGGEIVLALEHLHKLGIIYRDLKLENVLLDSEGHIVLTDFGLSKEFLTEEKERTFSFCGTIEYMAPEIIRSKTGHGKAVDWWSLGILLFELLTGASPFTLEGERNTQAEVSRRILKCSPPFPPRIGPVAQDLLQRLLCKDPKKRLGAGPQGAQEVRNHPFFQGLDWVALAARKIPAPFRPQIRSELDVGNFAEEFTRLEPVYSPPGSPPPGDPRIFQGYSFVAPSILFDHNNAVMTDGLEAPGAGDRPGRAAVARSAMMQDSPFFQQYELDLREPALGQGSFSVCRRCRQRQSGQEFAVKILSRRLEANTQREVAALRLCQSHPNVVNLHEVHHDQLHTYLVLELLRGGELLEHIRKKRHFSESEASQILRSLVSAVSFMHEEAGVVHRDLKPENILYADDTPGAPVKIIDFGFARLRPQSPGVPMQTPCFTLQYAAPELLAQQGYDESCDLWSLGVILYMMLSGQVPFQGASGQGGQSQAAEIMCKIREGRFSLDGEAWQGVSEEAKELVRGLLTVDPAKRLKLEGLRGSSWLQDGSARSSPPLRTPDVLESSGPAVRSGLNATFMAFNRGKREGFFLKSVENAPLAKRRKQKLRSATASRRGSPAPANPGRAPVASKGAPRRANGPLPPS
# Ribosomal protein S6 kinase beta-1 (Homo sapiens), sequence (P23443 whole entry, looked up): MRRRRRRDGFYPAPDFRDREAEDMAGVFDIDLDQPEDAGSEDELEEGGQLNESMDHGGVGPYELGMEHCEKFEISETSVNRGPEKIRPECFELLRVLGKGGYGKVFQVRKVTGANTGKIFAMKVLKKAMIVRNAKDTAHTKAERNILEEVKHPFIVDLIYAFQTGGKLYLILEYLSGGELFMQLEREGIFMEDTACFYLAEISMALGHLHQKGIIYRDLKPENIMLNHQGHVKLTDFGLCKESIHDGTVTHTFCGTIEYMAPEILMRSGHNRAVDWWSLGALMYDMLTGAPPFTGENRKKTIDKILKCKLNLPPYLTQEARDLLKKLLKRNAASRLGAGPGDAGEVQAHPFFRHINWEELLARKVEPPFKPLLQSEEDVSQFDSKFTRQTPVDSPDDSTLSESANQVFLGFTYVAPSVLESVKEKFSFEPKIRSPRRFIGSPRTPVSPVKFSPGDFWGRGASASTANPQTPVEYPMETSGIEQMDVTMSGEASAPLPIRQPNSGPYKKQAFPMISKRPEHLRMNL
# Protein kinase C eta type (Homo sapiens), sequence (P24723 whole entry): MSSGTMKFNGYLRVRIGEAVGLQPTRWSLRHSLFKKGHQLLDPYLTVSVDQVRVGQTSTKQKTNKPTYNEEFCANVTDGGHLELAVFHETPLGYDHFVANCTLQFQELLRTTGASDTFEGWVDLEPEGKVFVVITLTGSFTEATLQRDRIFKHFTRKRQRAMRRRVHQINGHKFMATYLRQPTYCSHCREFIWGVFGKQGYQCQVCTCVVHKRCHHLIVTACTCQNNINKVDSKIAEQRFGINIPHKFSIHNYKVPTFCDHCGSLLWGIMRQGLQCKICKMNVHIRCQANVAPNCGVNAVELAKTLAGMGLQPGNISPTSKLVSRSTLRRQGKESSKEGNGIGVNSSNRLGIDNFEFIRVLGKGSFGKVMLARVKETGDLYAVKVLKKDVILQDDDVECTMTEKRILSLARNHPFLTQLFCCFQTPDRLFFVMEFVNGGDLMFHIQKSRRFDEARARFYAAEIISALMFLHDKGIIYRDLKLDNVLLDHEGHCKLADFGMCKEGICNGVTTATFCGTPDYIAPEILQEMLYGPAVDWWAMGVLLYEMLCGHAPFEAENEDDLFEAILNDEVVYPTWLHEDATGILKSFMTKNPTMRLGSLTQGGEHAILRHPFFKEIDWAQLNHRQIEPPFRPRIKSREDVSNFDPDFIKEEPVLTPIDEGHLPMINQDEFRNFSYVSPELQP
compound,measurement,setting,value
Fc1ccc(-c2cc(-c3c[nH]nc3-c3ccccn3)ccn2)cc1,inhibition,[1],-0.62%
same,inhibition,[2],2.14%
same,inhibition,[3],-1.2%
same,inhibition,[4],-2.11%
same,inhibition,[5],2.42%
same,inhibition,[6],1.68%
same,inhibition,[7],2.17%
same,inhibition,[8],3.21%
same,inhibition,[9],0.99%
same,inhibition,[10],2.4%
same,inhibition,[11],0.78%
same,inhibition,[12],1.9%
same,inhibition,[13],2.54%
same,inhibition,[14],0.45%
same,inhibition,[15],0.88%
same,inhibition,[16],1.93%
same,inhibition,[17],3.1%
same,inhibition,[18],4.28%
same,inhibition,[19],6.6%
same,inhibition,[20],-0.18%
Cc1ccc(O)cc1Nc1ccnc2cc(-c3ccccn3)ccc12,inhibition,[1],0.02%
same,inhibition,[2],-2.04%
same,inhibition,[3],1.37%
same,inhibition,[4],0.2%
same,inhibition,[5],4.25%
same,inhibition,[6],3.29%
same,inhibition,[7],0.94%
same,inhibition,[8],2.96%
same,inhibition,[9],1.62%
same,inhibition,[10],1.87%
same,inhibition,[11],3.22%
same,inhibition,[12],1.65%
same,inhibition,[13],0.73%
same,inhibition,[14],0.94%
same,inhibition,[15],1.06%
same,inhibition,[16],-0.22%
same,inhibition,[17],0.21%
same,inhibition,[18],4.81%
same,inhibition,[19],3.71%
same,inhibition,[20],5.48%
CCCN(CCS(C)(=O)=O)Cc1ccc(-c2ccc3ncnc(Nc4ccc(OCc5cccc(F)c5)c(Cl)c4)c3c2)o1,inhibition,[1],-1.08%
same,inhibition,[2],0.54%
same,inhibition,[3],-0.36%
same,inhibition,[4],0.64%
same,inhibition,[5],7.14%
same,inhibition,[6],6.79%
same,inhibition,[7],1.76%
same,inhibition,[8],1.8%
same,inhibition,[9],1.21%
same,inhibition,[10],1.92%
same,inhibition,[11],1.25%
same,inhibition,[12],0.67%
same,inhibition,[13],1.36%
same,inhibition,[14],0.08%
same,inhibition,[15],1.04%
same,inhibition,[16],0.26%
same,inhibition,[17],0.52%
same,inhibition,[18],2.45%
same,inhibition,[19],3.94%
same,inhibition,[20],1.25%
CCNC(=O)O[C@H]1CN[C@H](C#Cc2cc3ncnc(Nc4ccc(OCc5cccc(F)c5)c(Cl)c4)c3s2)C1,inhibition,[1],0.37%
same,inhibition,[2],-0.19%
same,inhibition,[3],1.07%
same,inhibition,[4],0.37%
same,inhibition,[5],3.18%
same,inhibition,[6],2.55%
same,inhibition,[7],1.61%
same,inhibition,[8],2.66%
same,inhibition,[9],1.69%
same,inhibition,[10],1.78%
same,inhibition,[11],4.86%
same,inhibition,[12],1.62%
same,inhibition,[13],1.22%
same,inhibition,[14],0.4%
same,inhibition,[15],1.1%
same,inhibition,[16],0.61%
same,inhibition,[17],-2.05%
same,inhibition,[18],3.54%
same,inhibition,[19],-2.11%
same,inhibition,[20],-1.05%
NS(=O)(=O)c1ccc(N/N=C2\C(=O)Nc3ccc4ncccc4c32)cc1,inhibition,[1],1.68%
same,inhibition,[2],13.5%
same,inhibition,[3],0.55%
same,inhibition,[4],7.07%
same,inhibition,[5],5.1%
same,inhibition,[6],14.5%
same,inhibition,[7],20.4%
same,inhibition,[8],61.2%
same,inhibition,[9],2.37%
same,inhibition,[10],12.1%
same,inhibition,[11],20.8%
same,inhibition,[12],1.4%
same,inhibition,[13],3.13%
same,inhibition,[14],0.41%
same,inhibition,[15],3.78%
same,inhibition,[16],-0.44%
same,inhibition,[17],-0.03%
same,inhibition,[18],2.36%
same,inhibition,[19],3.07%
same,inhibition,[20],0.51%
CC1=C(C(=O)Nc2cc(Cl)c3[nH]ncc3c2)C(c2ccc(C(F)(F)F)cc2)CC(=O)N1 (stereo not given),inhibition,[1],17.2%
same,inhibition,[2],64.6%
same,inhibition,[3],23.8%
same,inhibition,[4],65.5%
same,inhibition,[5],56.3%
same,inhibition,[6],81.7%
same,inhibition,[7],32.4%
same,inhibition,[8],68.9%
same,inhibition,[9],8.47%
same,inhibition,[10],41.7%
same,inhibition,[11],1.84%
same,inhibition,[12],21.8%
same,inhibition,[13],71%
same,inhibition,[14],0.91%
same,inhibition,[15],1.52%
same,inhibition,[16],0.15%
same,inhibition,[17],2.02%
same,inhibition,[18],5.7%
same,inhibition,[19],39.1%
same,inhibition,[20],3.92%
COc1cc(/C=N/Nc2ncnc3[nH]ncc23)ccc1O,inhibition,[1],0.11%
same,inhibition,[2],2.49%
same,inhibition,[3],0.6%
same,inhibition,[4],1.83%
same,inhibition,[5],4.13%
same,inhibition,[6],13.9%
same,inhibition,[7],2.93%
same,inhibition,[8],8.42%
same,inhibition,[9],3.45%
same,inhibition,[10],21.4%
same,inhibition,[11],2.95%
same,inhibition,[12],1.43%
same,inhibition,[13],5.96%
same,inhibition,[14],0.03%
same,inhibition,[15],3.59%
same,inhibition,[16],-0.06%
same,inhibition,[17],4.56%
same,inhibition,[18],0.97%
same,inhibition,[19],7.35%
same,inhibition,[20],2.16%
COc1ccc(-c2cc(-c3c[nH]nc3-c3ccccn3)ccn2)cc1,inhibition,[1],-0.6%
same,inhibition,[2],3.02%
same,inhibition,[3],-0.39%
same,inhibition,[4],0.6%
same,inhibition,[5],4.28%
same,inhibition,[6],4.22%
same,inhibition,[7],3.45%
same,inhibition,[8],4.77%
same,inhibition,[9],2.32%
same,inhibition,[10],3.73%
same,inhibition,[11],2.34%
same,inhibition,[12],2.05%
same,inhibition,[13],3.35%
same,inhibition,[14],0.46%
same,inhibition,[15],2.09%
same,inhibition,[16],1.41%
same,inhibition,[17],3.92%
same,inhibition,[18],4.04%
same,inhibition,[19],5.03%
same,inhibition,[20],1.23%
Fc1ccc(-c2nn3ccccc3c2-c2ccncc2)cc1,inhibition,[1],1.08%
same,inhibition,[2],3.93%
same,inhibition,[3],1.99%
same,inhibition,[4],4.92%
same,inhibition,[5],4.62%
same,inhibition,[6],5.97%
same,inhibition,[7],5.06%
same,inhibition,[8],6.2%
same,inhibition,[9],1.21%
same,inhibition,[10],2.15%
same,inhibition,[11],0.82%
same,inhibition,[12],2.55%
same,inhibition,[13],16%
same,inhibition,[14],0.75%
same,inhibition,[15],3.12%
same,inhibition,[16],8.61%
same,inhibition,[17],37.8%
same,inhibition,[18],1.31%
same,inhibition,[19],3.71%
same,inhibition,[20],-2.68%
Cc1ccc2c(-c3ccnc(Nc4ccccc4)n3)c(-c3ccc(F)cc3)nn2n1,inhibition,[1],1.01%
same,inhibition,[2],7.71%
same,inhibition,[3],1.04%
same,inhibition,[4],1.94%
same,inhibition,[5],3.46%
same,inhibition,[6],3.65%
same,inhibition,[7],0.97%
same,inhibition,[8],3.78%
same,inhibition,[9],1.87%
same,inhibition,[10],3.16%
same,inhibition,[11],2.18%
same,inhibition,[12],1.83%
same,inhibition,[13],4.25%
same,inhibition,[14],1.15%
same,inhibition,[15],11.3%
same,inhibition,[16],1.13%
same,inhibition,[17],6.49%
same,inhibition,[18],0.7%
same,inhibition,[19],1.97%
same,inhibition,[20],2.27%
Fc1ccc(-c2nn3ncccc3c2-c2ccnc(Nc3ccc4c(c3)OCCO4)n2)cc1,inhibition,[1],1.99%
same,inhibition,[2],20.4%
same,inhibition,[3],-0.17%
same,inhibition,[4],1.27%
same,inhibition,[5],2.73%
same,inhibition,[6],2.22%
same,inhibition,[7],0.67%
same,inhibition,[8],3.9%
same,inhibition,[9],1.73%
same,inhibition,[10],2.69%
same,inhibition,[11],1.87%
same,inhibition,[12],2.22%
same,inhibition,[13],7.13%
same,inhibition,[14],1.5%
same,inhibition,[15],15.3%
same,inhibition,[16],1.43%
same,inhibition,[17],13.3%
same,inhibition,[18],2.26%
same,inhibition,[19],6.09%
same,inhibition,[20],-1.6%
Nc1nc(-c2ccc(F)cc2)c(-c2ccc3ncccc3n2)s1,inhibition,[1],-0.11%
same,inhibition,[2],3.87%
same,inhibition,[3],0.89%
same,inhibition,[4],0.94%
same,inhibition,[5],3.54%
same,inhibition,[6],3.83%
same,inhibition,[7],3.18%
same,inhibition,[8],4.49%
same,inhibition,[9],2.53%
same,inhibition,[10],2.7%
same,inhibition,[11],3.99%
same,inhibition,[12],1.65%
same,inhibition,[13],3.75%
same,inhibition,[14],1.13%
same,inhibition,[15],2.9%
same,inhibition,[16],0.21%
same,inhibition,[17],3.92%
same,inhibition,[18],1.76%
same,inhibition,[19],6.71%
same,inhibition,[20],2.26%
COc1cccc(-n2ncc3c(N/N=C/c4ccc(F)cc4)ncnc32)c1,inhibition,[1],-0.63%
same,inhibition,[2],1.53%
same,inhibition,[3],-0.45%
same,inhibition,[4],0.66%
same,inhibition,[5],4.05%
same,inhibition,[6],4.15%
same,inhibition,[7],2.78%
same,inhibition,[8],4.13%
same,inhibition,[9],1.73%
same,inhibition,[10],3.51%
same,inhibition,[11],0.01%
same,inhibition,[12],1.66%
same,inhibition,[13],3.69%
same,inhibition,[14],0.47%
same,inhibition,[15],1.43%
same,inhibition,[16],1.01%
same,inhibition,[17],0.97%
same,inhibition,[18],3.28%
same,inhibition,[19],2.58%
same,inhibition,[20],0.86%
